Measurements published in PubChem BioAssay (EPA / NIEHS).
The source made the active and inactive calls. The calls were made as follows: active = hit-call score of the fitted dose curve at least 0.9, where 1 is the maximum; inactive = score below 0.9.

read-out: succinate dehydrogenase complex iron sulfur subunit B (SDHB), SDHB (gene 6390); test: LTEA_HepaRG_SDHB: Life Technologies and Expression Analysis (LTEA) Assay for succinate dehydrogenase complex iron sulfur subunit B (SDHB) using HepaRG (AID 2283528); details: mRNA level, 48 h; actives raise or lower the signal
Protocol: LTEA_HepaRG is a cell based, multiplexed-readout assay that uses HepaRG, a human liver cell line, with measurements taken at 48 hours after chemical dosing on a 96-well plate.LTEA_HepaRG_SDHB is one of 102 assay component(s) measured in the LTEA HepaRG cell culture assay. It is a marker of Cell proliferation, survival, death.Data from the assay component LTEA_HepaRG_SDHB was analyzed into 1 endpoint. This assay endpoint, LTEA_HepaRG_SDHB, was analyzed with bidirectional fitting relative to DMSO as the negative control and baseline of activity. Using a type of inducible reporter, measures of mRNA induction for gain or loss-of-signal activity can be used to understand regulation of transcription factor activity. To generalize the intended target to other relatable targets, this assay endpoint is annotated to the oxidoreductase intended target family, where the subfamily is ubiquinone.
A total of 1060 chemcials from the ToxCast library were tested in eight-point concentration-response experiments. Cell culture and cytotoxicity assays were conducted at Thermo Fisher Scientific's Custom Services facility (Madison, WI). A single lot of human HepaRG cells (Thermo Fisher Scientific, Frederick, MD) was used for the cell culture experiments. 96-well format collagen type I coated plates of human HepaRG cells were prepared using established methods. Briefly, cryopreserved HepaRG cells were thawed, plated at a density of approximately 100,000 cells/well in HepaRG Thaw, Plate, and General Purpose media (HPRG770, Thermo Fisher Scientific), and incubated for 48 hours. 0.5% DMSO was selected as vehicle control to balance the requisite need of DMSO in HepaRG cultures to maintain differentiation (for example, baseline metabolism, proportions of hepatocytes vs. cholangiocytes), while enabling further hepatic receptor pathway activation (for example, PXR and CAR) in response to chemical exposure. 48 hours after plating, the culture medium was replaced with HepaRG Serum-Free Incudtion Media. Cells were exposed to each test chemical in duplicate and maintained in CO2 incubators for another 48 hours. Chemical plates were thawed to room temperature and 200x concentrations of treatment groups were prepared. 8-point conentration-reponse curves were made with the highest exposure at 100 uM, followed by half-log dilutions, all in 0.5% DMSO. Each test plate contained variouse controls, induction positive controls (1mM phenobarbital), cytotoxicity positive controls ([…] aflatoxin B1), vehicle controls (0.5% DMSO), and total lysis controls (0.5% DMSO). Cell morphology images were taken using an Essen IncuCyte FLR automated microscope, with six 96-well plates imaged in about 24 minutes. Images were captured and exported and JPEG files. Spent culture media was transfered to black-well plates for the LDH assay, and remaining media was sorted at -80 C for later use. Cells were treated with RLT buffer and frozen until shipped for gene expression analysis. Total RNA was isolated from the cell suspension in 75 uL of Buffer RLT (Qiagen, Germantown, MD 20874) by Quintiles/Expression Analysis (Durham, NC) using a custom isolation procedure. Total RNA from each plate well was transferred to a preamplification plate. Fluidigm's 96.96 Dynamic ArrayTM (Fluidigm, Amsterdam, the Netherlands) technology was used for gene expression analyses by quantitative reverse transcription polymerase chain reaction (qRT-PCR, performed by Quintiles/Expression Analysis, Durham, NC)89. Standard TaqManTM Assays (Applied Biosystems/ThermoFisher Scientific, Foster City, CA) were used to assess the expression of 93 genes selected based on their selectivity and sensitivity to important hepatic receptors known to be modulated by environmental chemicals; importance in human hepatocyte functionality; and hepatotoxicity. […]

Row | SMILES | outcome | AC50
1 | CCCCc1nc2cccnc2n1Cc1ccc(-c2ccccc2-c2nnn[nH]2)cc1 | inactive | 
2 | Cc1cc(Cc2ccc(N)c(C)c2)ccc1N | inactive | 
3 | CC(C)COC(=O)CCCCC(=O)OCC(C)C | inactive | 
4 | CN(C)CCCN(C)CCCN(C)C | inactive | 
5 | CC(=O)CC(c1ccccc1)c1c(O)c2ccccc2oc1=O (stereo not given) | inactive | 
6 | CC(C)c1cccc(C(C)C)c1 | inactive | 
7 | O=C1c2c(O)cccc2Cc2cccc(O)c21 | inactive | 
8 | O=C1O[C@H]([C@H](O)CO)C(O)=C1O | inactive | 
9 | CC(=O)OCC(COC(C)=O)OC(C)=O | inactive | 
10 | Cc1occc(=O)c1O | inactive | 
11 | Oc1ccccc1O | inactive | 
12 | CN(C)C(=O)NC1(c2ccccc2)CCN(CCC[C@]2(c3ccc(Cl)c(Cl)c3)CCCN(C(=O)c3ccccc3)C2)CC1 | inactive | 
13 | S=c1[nH]c2ccccc2s1 | inactive | 
14 | Cc1cc(SC2=C(O)C[C@@](CCc3ccc(N)cc3)(C(C)C)OC2=O)c(C(C)(C)C)cc1CO | inactive | 
15 | O=Cc1ccccc1C=O | inactive | 
16 | NC(=Nc1ccccc1)Nc1ccccc1 | inactive | 
17 | NC1CCCCC1 | inactive | 
18 | CCCC[C@H]1CN(CC2CCOCC2)C(=O)OC12CCN(C1(C)CCN(C(=O)c3c(C)ncnc3C)CC1)CC2 | inactive | 
19 | O=NO | inactive | 
20 | NCCOCCOCCN | inactive | 

Row | SMILES | outcome | AC50
21 | CC(=O)O[C@]1(C(C)=O)CC[C@H]2[C@@H]3C=C(Cl)C4=CC(=O)[C@@H]5C[C@@H]5[C@]4(C)[C@H]3CC[C@@]21C | inactive | 
22 | CCCCCCCC(=O)OC | inactive | 
23 | CCCCC(CC)CO (stereo not given) | inactive | 
24 | CO[C@@H]1COCC[C@@H]1N[C@@H]1CC[C@@](C(=O)N2CCc3ncc(C(F)(F)F)cc3C2)(C(C)C)C1 | inactive | 
25 | Cc1ccc(-c2cc(C(F)(F)F)nn2-c2ccc(S(N)(=O)=O)cc2)cc1 | inactive | 
26 | CCc1cc(C2=C(C(=O)O)N(c3ccccc3C(F)(F)F)S(=O)(=O)c3ccccc32)cc2c1OCO2 | inactive | 
27 | CS(=O)(=O)c1ccc([C@@H](C[C@H]2CCC(=O)C2)C(=O)Nc2cnccn2)cc1Cl | inactive | 
28 | Oc1ccc(O)cc1 | inactive | 
29 | COc1ccc(C(=O)Nc2nc3ccccc3c(NCc3ccccc3)c2C#N)cc1 | inactive | 
30 | CCN(CC)CCOc1ccc(C(=C(Cl)c2ccccc2)c2ccccc2)cc1 |  | 78.1 µM (active)
31 | CCOCCOCCO | inactive | 
32 | O=C(O)CN(CC(=O)O)CC(=O)O | inactive | 
33 | OCC(CO)n1cnc(-c2ccc(F)cc2)c1-c1ccnc(Oc2ccccc2)n1 | inactive | 
34 | NC=O | inactive | 
35 | C/C=C/c1ccc(OC)cc1 | inactive | 
36 | CC(=O)OC1CC(C)OC(C)O1 (stereo not given) | inactive | 
37 | C=CCc1ccc(OC)c(OC)c1 | inactive | 
38 | C/C=C/C=C/C(=O)O | inactive | 
39 | O=C(N[C@@H](c1ccccc1)[C@@H]1CCCCN1)c1cccc(C(F)(F)F)c1Cl |  | 91.4 µM (active)
40 | O=C(Oc1ccccc1)c1cccc(C(=O)Oc2ccccc2)c1 | inactive | 
